Source: PubChem BioAssay
Values without a mark were called inactive. The source made the active and inactive calls. Unless noted, no stated cut-off is given here; in the data, active means inhibition above about 36%; inactive means the rest.

Key:
[1] = tested on: transactivating tegument protein VP16 (Human herpesvirus 1); assay: compounds suppressing VP16-driven luciferase signal – cell-based, luminescence, single concentration, counter-screen for SRC2 inhibitor project (AID 652007); conditions: cell-based VP16 transactivation luciferase reporter, at 8.9 µM, active compounds read high
[2] = biological target: Nuclear receptor coactivator 2 (Homo sapiens) (UniProt Q15596); assay: inhibition of GAL4-SRC2 driven luciferase expression – cell-based, luminescence, HEK293, triplicate, confirmation (AID 652008;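 active means mean inhibition above 46.5%, the solvent-only control mean plus 3 SD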;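 further: 0% = DMSO-treated cells and 100% = Gossypol at 36 µM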); conditions: HEK293 GAL4-SRC2 luciferase reporter, at 8.9 µM, active compounds read high
Sequence of Nuclear receptor coactivator 2 (Homo sapiens) (Q15596 whole entry, looked up, the tested form may be a part): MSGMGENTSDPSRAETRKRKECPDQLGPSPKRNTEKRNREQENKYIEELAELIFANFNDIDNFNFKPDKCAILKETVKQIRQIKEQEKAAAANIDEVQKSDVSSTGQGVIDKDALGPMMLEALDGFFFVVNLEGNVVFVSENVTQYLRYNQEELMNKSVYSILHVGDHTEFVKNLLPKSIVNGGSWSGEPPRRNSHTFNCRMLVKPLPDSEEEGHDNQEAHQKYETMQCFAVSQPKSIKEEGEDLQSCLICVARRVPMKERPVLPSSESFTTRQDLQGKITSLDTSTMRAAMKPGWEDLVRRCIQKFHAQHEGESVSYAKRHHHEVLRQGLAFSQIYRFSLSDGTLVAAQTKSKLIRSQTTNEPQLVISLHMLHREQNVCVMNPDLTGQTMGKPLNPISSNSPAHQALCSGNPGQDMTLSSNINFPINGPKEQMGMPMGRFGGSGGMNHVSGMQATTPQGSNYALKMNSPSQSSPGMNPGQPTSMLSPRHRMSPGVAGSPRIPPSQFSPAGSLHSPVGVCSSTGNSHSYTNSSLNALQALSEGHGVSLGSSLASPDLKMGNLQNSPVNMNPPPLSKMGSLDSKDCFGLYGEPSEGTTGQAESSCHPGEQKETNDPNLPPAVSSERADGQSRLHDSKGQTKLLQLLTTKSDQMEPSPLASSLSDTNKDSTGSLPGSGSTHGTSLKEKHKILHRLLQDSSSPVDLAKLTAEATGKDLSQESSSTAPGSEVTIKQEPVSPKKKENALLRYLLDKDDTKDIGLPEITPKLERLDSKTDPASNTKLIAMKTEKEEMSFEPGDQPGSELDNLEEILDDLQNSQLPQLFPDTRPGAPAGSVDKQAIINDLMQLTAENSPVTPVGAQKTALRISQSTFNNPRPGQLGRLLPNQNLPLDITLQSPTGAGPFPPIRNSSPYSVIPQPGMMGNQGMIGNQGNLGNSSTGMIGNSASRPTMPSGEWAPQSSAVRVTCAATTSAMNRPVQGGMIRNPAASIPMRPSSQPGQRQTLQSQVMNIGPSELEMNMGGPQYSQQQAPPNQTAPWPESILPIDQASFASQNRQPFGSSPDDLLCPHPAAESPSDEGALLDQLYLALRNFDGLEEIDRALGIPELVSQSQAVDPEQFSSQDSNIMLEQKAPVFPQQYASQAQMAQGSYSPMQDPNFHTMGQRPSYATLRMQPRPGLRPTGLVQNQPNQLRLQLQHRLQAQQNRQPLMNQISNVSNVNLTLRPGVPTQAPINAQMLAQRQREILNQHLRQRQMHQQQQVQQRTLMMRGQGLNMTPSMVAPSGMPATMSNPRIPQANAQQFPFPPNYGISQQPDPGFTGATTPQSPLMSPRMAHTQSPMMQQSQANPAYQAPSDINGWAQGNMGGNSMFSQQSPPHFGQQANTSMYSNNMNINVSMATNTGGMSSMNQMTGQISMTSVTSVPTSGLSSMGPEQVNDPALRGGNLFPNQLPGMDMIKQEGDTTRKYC

| SMILES | inhibition [1] | inhibition [2] |
| --- | --- | --- |
| O=C(NCC1COc2ccccc2O1)c1cccc(S(=O)(=O)N2CCN(c3ccccc3)CC2)c1 (stereo not drawn) | -4.6% | 5.11% |
| CCC(C)(C)c1ccc(Oc2ccc(NC(=O)COC(=O)C3=COCCO3)cc2)cc1 | 33.8% | 46.5% |
| COc1cc(OC)c(CN2CCc3c([nH]c4ccccc34)C2)cc1Br | -7.11% | -4.79% |
| CC(C)CCn1cnc2c(sc3nc4c(cc32)CSC(C)(C)C4)c1=O | -42.3% | -11.9% |
| O=C(CCCN1C(=O)/C(=C/c2ccccc2Cl)SC1=S)NNC(=O)c1ccccc1 | 61.2% (active) | 73% (active) |
| COc1cc(S(=O)(=O)N(C)Cc2ccc3c(c2)OCCO3)ccc1NC(C)=O | -27.6% | -19.6% |
| CCN(CC)c1ccc(/C=N/Nc2nn[nH]n2)cc1 | -13.6% | 43.4% |
| CCOC(=O)CCSc1nc(C(C)(C)C)cc(C(F)(F)F)c1C#N | -14.2% | -27.6% |
| O=C1C=CC(=O)C(CNc2ccc(C(=O)OCc3ccccc3)cc2)=C1 | 38.2% (active) | 39.2% |
| CC(C)[C@H](CO)Nc1nc(NCc2ccc(S(N)(=O)=O)cc2)c2ncn(C(C)C)c2n1 | 14.3% | 37.8% |
| COc1ccc(/C=C2\SC(=S)N(CCCC(=O)Nc3ccc(O)cc3)C2=O)cc1 | 52.4% (active) | 35.3% |
| COc1ccc([N+](=O)[O-])c(S(=O)(=O)c2ccc(Cl)cc2)n1 | 8.89% | 52.3% (active) |
| O=C1CSC(c2ccc([N+](=O)[O-])cc2)N1c1ccc(O)cc1 (stereo not drawn) | 5.23% | -13.8% |
| CCS(=O)(=O)c1cc([N+](=O)[O-])c(Sc2ccccc2NC(C)=O)s1 | -21% | -26.1% |
| COCCNC(=O)CN(C(=O)c1ccc(N2CCCC2)nc1)c1ccc(F)c(Cl)c1 | -5.77% | -19.2% |
| O=C(c1ccc(CS(=O)Cc2ccc(Cl)cc2)o1)N1CCN(c2ccccn2)CC1 (stereo not drawn) | -9.03% | -6.91% |
| C=CC[C@]12CC=CC(=O)[C@@]1(O)O[C@H](c1ccc(OC)c(OC)c1)[C@H]2C | 22.7% | 32% |
| CS(=O)(=O)Nc1cccc(NC(=O)C2Cc3c(-c4cccc(F)c4)ccnc3O2)c1 (stereo not drawn) | 21.8% | 36.3% |
| Cc1ccc(C(=O)Nc2nc3ccccc3[nH]2)cc1 | -3.8% | 49.1% (active) |
| CCNC(=O)C1(C)CCCN(Cc2csc(-c3ccccc3)n2)C1 (stereo not drawn) | -30.6% | -4.83% |
| CCOC(=O)[C@H]1[C@H]2COc3ccc(Br)cc3[C@@H]2N2C(=O)CN(Cc3ccco3)C(=O)[C@@]12C | 0.08% | -14.4% |
| COC(=O)COc1ccc(-c2nccc(-c3ccccn3)n2)cc1 | 16.9% | 73.4% (active) |
| O=S(=O)(c1ccc(NC(=S)NCc2ccco2)cc1)N1CCCCC1 | -14.6% | 4.68% |

| SMILES | inhibition [1] | inhibition [2] |
| --- | --- | --- |
| CC/C=C\[C@H](O)[C@H](O)C1=C(C)C(=O)[C@]2(O1)C(=O)N[C@@](OC)(C(=O)c1ccccc1)C2O (stereo partly drawn) | -28.1% | -3.87% |
| Cc1cc(Cl)c(S(=O)(=O)N2CCN(c3ccccn3)CC2)cc1OCC(=O)NC1CCCCC1 | 10.5% | 16.3% |
| Clc1cccc(CN2CCN(c3ncc(Cc4ccccc4)cn3)CC2)c1Cl | -0.77% | 24.5% |
| COc1cccc(NC(=O)N2CCc3nc(Nc4ccc(C(C)C)cc4)ncc3C2)c1 | -73.3% | 7.35% |
| CN1CCN(S(=O)(=O)c2cccc(C(=O)Nc3ccc(Br)cc3Br)c2)CC1 | 12.2% | 12.1% |
| CCCn1c(CC)nc([N+](=O)[O-])c1Sc1ccc(F)cc1 | -3.5% | 13.2% |
| CCCCC(=O)NC(c1ccccc1OC)c1ccc2cccnc2c1O (stereo not drawn) | -16.1% | 28.1% |
| Cc1ccc(C(=O)c2cnc3ccccc3c2-c2ccccc2)cc1 | -3.52% | 16.4% |
| CC(=O)Nc1cc(=O)c2cccnc2[nH]1 | -8.33% | -9.24% |
| CCN(CC)S(=O)(=O)c1ccc(NC2c3ccccc3C(=O)N2Cc2ccco2)cc1 (stereo not drawn) | -12.8% | -30.1% |
| O=C(O)c1ccccc1C=NN1CCCCCC1 | -9.35% | -24.3% |
| CN1C(=O)C(c2cn(C)c3ccccc23)(c2cn(C)c3ccccc23)c2cc(F)ccc21 | 11.8% | -37.4% |
| CCS(=O)(=O)c1ncc(Cl)c(C(=O)Nc2ccc(S(=O)(=O)N(C)c3ccccc3)cc2)n1 | 65.2% (active) | 98% (active) |
| COc1ccc2nc(NC(=O)C3CCN(S(=O)(=O)c4cccc5nsnc45)CC3)sc2c1 | 39.9% (active) | 52.5% (active) |
| CCCN1C(=O)C2C(C(=O)Nc3cccc(OC)c3)C3C=CC2(O3)C1C(=O)NC1CCCCC1 (stereo not drawn) | -13.7% | -16.6% |
| COc1ccc(OCC(=O)Nc2ccc3c(c2)C(=O)NC3=O)cc1 | -1.89% | -9.88% |
| C=C1C(=O)O[C@@H]2C[C@@H](C)[C@@H]3C=CC(=O)[C@@]3(C)[C@@H](OC(C)=O)[C@H]12 | 96% (active) | 91% (active) |
| C=CCn1nc(C(=O)N2CCOCC2)cc1-c1sc(NC(=O)c2ccccc2)nc1C | -15.6% | 24.6% |
| CSC1=C(C#N)C(c2ccc3c(c2)OCO3)C2=C(CCCC2=O)N1 (stereo not drawn) | 0.63% | -1.64% |
| CCOC(=O)CCC(=O)c1c(C)oc2ccc(OC)cc12 | 6.24% | -15% |
| Cc1cccc(NS(=O)(=O)c2ccc(C)c(C(=O)NC3CCN(Cc4ccccc4)CC3)c2)c1 | 8.2% | 6.89% |
| CCC(NC(=O)CCc1c(C)c2cc3c4c(oc3cc2oc1=O)CCCC4)C(=O)O (stereo not drawn) | 38.3% (active) | 70.3% (active) |
| COc1ccc(CN2C[C@H](Cc3ccccc3)[C@@H](CC(=O)Nc3ccccc3)C2=O)cc1 | -10.9% | 1.81% |

| SMILES | inhibition [1] | inhibition [2] |
| --- | --- | --- |
| COC(=O)c1c(N)sc(C(=O)NCCc2ccccc2)c1C | -1.83% | 49.4% (active) |
| Cn1nnnc1Sc1ncnc2scc(-c3ccc(Br)cc3)c12 | 25% | 37.2% |
| Cc1cc(=O)n2c3c(c4c(cc13)c(CN(C)C)cc(=O)n4C)OC2 | 2.33% | -129% |
| COc1cc(/C=C/C(=O)Nc2ccc(OC)c(S(=O)(=O)N3CCOCC3)c2)ccc1OC(F)F | 11% | 63.1% (active) |
| COc1ccc(C2CC(c3cccs3)=NN2C(=O)CCl)cc1OC (stereo not drawn) | 42.5% (active) | 6.43% |
| CCCCN1CC(COCc2ccccc2)Oc2cccc(NCc3cc(OC)c(OC)c(OC)c3)c2S1(=O)=O (stereo not drawn) | -12.2% | 13.4% |
| O=C(O)COc1ccccc1/C=N/NC(=O)Cc1csc(Nc2cccc(C(F)(F)F)c2)n1 | -15.7% | -14.6% |
| CC(=O)n1cc(N(C(=O)CCl)c2ccccc2)c2ccccc21 | 51.8% (active) | 50.5% (active) |
| COc1ccc(S(=O)(=O)Nc2cc(Sc3ncn[nH]3)c(O)c3ccccc23)cc1 | 26.7% | 10.1% |
| CCc1ccc(/C=C2\SC(=S)N(CCCC(=O)N3CCN(C)CC3)C2=O)cc1 | -9.42% | 11.9% |
| O=C(Nc1ncc([N+](=O)[O-])s1)c1ccc2c(c1)OCO2 | -5.69% | 37.6% |
| CC(=O)O[C@@H]1C[C@H]2C(C)(C)C(=O)C=C[C@]2(C)[C@H]2CC[C@@]3(C)[C@H](c4ccoc4)OC(=O)[C@H]4O[C@]43[C@@]21C | 35.9% (active) | 27% |
| CCc1ccc(-c2nc(CS(=O)CC(=O)NCc3ccccc3)c(C)o2)cc1 (stereo not drawn) | -8.7% | 51.9% (active) |
| C=C1C(=O)[C@]23C[C@H]1CCC2[C@]1(C)CCC[C@@](C)(C(=O)O)C1C[C@@H]3O (stereo partly drawn) | 4.96% | 6.02% |
| O=C(O)CCSc1nc2ccccc2s1 | 40.8% (active) | 58.5% (active) |
| CCOc1ccc(-c2cc(CCCC(=O)NCCc3ccccc3)no2)cc1 | 6.55% | 44.9% |
| CCN1CCN(C(c2ccc(C(F)(F)F)cc2)c2ccc3cccnc3c2O)CC1 (stereo not drawn) | -15.7% | 13.2% |
| Cc1nc2ccccc2c2c1C(=O)N(c1ccc(C(=O)O)cc1)C2=O | -3.24% | -28.2% |
| Nc1ccc(C(=O)N2CCN(S(=O)(=O)c3ccc4c(c3)OCCO4)CC2)cc1[N+](=O)[O-] | 2.71% | 40.5% |
| O=C1N[C@@H](Cc2ccccc2)C(=O)N2[C@H]1CSCCS2(=O)=O | -5.16% | -25.1% |
| Nc1ccc(OC(=O)Nc2ccc(O)cc2)cc1 | 31.8% | 73.7% (active) |
| CN(c1ccccc1)S(=O)(=O)c1ccc(Cl)c(C(=O)Nc2ccncc2)c1 | 0.61% | 29.7% |
| Cc1cc(C(=O)COc2cccnc2[N+](=O)[O-])c(C)n1-c1ccccc1F | -54.6% | 62.7% (active) |
